This is an account of results in PubChem BioAssay (NCI).

This is part of a sample that, as a whole, favours compounds with a hit. Of some 83,000 tested, about 20% had one in any assay.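 Cells were grown in 96-well plates and exposed to the test compound at a single concentration for 48 hours; results are reported as percent growth, with values below 10 considered active.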 Values without a mark were called inactive. The source made the active and inactive calls.

In the experiment the test system is MOLT-4 leukemia. The experiment is described as follows: NCI-60 one-dose screen, 48 h (100 = growth as untreated, 0 = no growth, -100 = all killed). Particulars: 10 µM unless noted. The method, then:
Growth inhibition of the MOLT-4 human tumor cell line is measured as a screen for anti-cancer activity. Cells are grown in 96 well plates and exposed to the test compound for 48 hours. Compounds are tested at a single concentration, which is 10^-5 M for most compounds. The reported endpoint is percent growth (GI% or GIPRCNT), where numbers from 0 - 100% represent growth inhibition, and numbers from -100% - 0 represent cell death. For example, a value of 40 represents 60% growth inhibition. A value of 0 means no net growth occurred over the course of the experiment. A value of -40 indicates 40% of cells at the beginning of the experiment died by the end of the experiment. A value of -100 means all cells are dead at the end of the experiment.
NCI-60 Human Tumor Cell Lines Screen was performed using the standard one-dose NCI protocol, which is described in more detail at https://dtp.cancer.gov/discovery_development/nci-60/default.htm.
Compounds with GIPRCNT values below 10 were considered active. Activity score was based on GIPRCNT using the following formula: […]
Score is 0 for GIPRCNT values of 100 or above, 50 for GIPRCNT values of 0, and 100 for GIPRCNT values of -100.
Consider `Cn1nc(C(F)(F)F)c(-c2ccc(Cl)c(C(F)(F)F)c2)c1-c1ccc(OCc2ccc(Cl)cc2)cc1O`, for which the growth is 12.3%.

`O=C(/C=C/c1ccccn1)c1ccc(OCc2nnc(-c3ccc(Cl)cc3)o2)cc1`: the growth was 17.2%.

Consider `COc1ccc2sc(N(Cc3cccnc3)C(=O)c3ccc(C#N)cc3)nc2c1`, for which the growth is 57.8%.

With `CN1C(=O)N(C)C2C1NN=c1s/c(=C\c3ccc(Cl)cc3Cl)c(=O)n12` (stereo not given), the growth was 13.1%.

With `O=C(c1ccccc1)N(C(=S)NCCc1ccc(Cl)cc1)c1ccc(Cl)cc1`, the growth was -10.7% (active).

In the case of `CCCCCCc1cc2cc(-c3csc(/C=C/c4ccccc4)n3)c(=O)oc2cc1O`, the growth is 4.75% (active).

With `Cc1c(-c2csc(-n3nc(C(F)(F)F)cc3C(F)(F)F)n2)no[n+]1[O-]`, the growth is 87.3%.

For `O=Cc1cc2ccccc2nc1Nc1nccs1`, the growth is 23.4%.

`Oc1c(CN2CCN(c3ccccc3F)CC2)cc(Br)c2cccnc12`: the growth is 5.58% (active).

As to `O=S1(=O)N(Cc2ccccc2)[C@@H](Cc2ccccc2)[C@H](O)[C@H](O)[C@H](Cc2ccccc2)N1Cc1ccccc1`, the growth was 5.65% (active).

In the case of `COc1cc(CNC(=O)c2ccsc2Nc2ccnc(C(F)(F)F)c2)ccc1O`, the growth is 85.4%.

For `O=c1c2cc(F)cc(Cl)c2sc2c(Cl)nc3ccccc3c12`, the growth was 103%.

With `CN1CCN(Cc2ccc(C(=O)Nc3cncc(C#Cc4cnc5cccnn45)c3)cc2C(F)(F)F)CC1`, the growth is 13.6%.

With `FC(F)(F)c1cccc(CNC2CCN(CCc3ccccc3)CC2)c1`, the growth was 54.3%.

On to `N#C/C(=C\c1c(-c2ccccc2)[nH]c2ccccc12)C(=O)c1ccccc1`, for which the growth is 38.9%.

With `COc1ccc(C2C3=C(COC3=O)N(CCO)c3cc4c(cc32)CCC4)cc1OC` (stereo not given), the growth is 24%.

Turning to `CC1=CCC(OC(=O)C(C)(C)CCC(O)(C(=O)OC2(C(C)C)CCC3(C)OC3C2)C(C)C)(C(C)C)CC1` (stereo not given), the growth is -30.3% (active).

As for `Clc1ccc(Oc2ccc(Nc3ncnc4onc(-c5ccccc5)c34)cc2)c(Cl)c1`, the growth was 89.8%.

Consider `FC(F)(F)c1cccc(Nc2nc3ccccc3nc2Nc2cccc(C(F)(F)F)c2)c1`, for which the growth is -11.2% (active).

`CCCCc1ccc(NS(=O)(=O)c2cc3c4c(c2)CCN4C(=O)CC3)cc1`: the growth is 1.64% (active).

For the compound `CCOC(=O)C1(Cc2ccccc2)CCN(Cc2cccc(OC)c2O)CC1`, the growth was 9.72% (active).

Turning to `COc1ccc(C2Nc3nc(OC)n(C)c(=O)c3N=C3c4ccccc4C(=O)C32)cc1` (stereo not given), the growth was 77.3%.

`CN(C)CCCNCc1ccc(-c2ccc(F)c(Cl)c2)o1`: the growth is -4.5% (active).

In the case of `O=c1c2cc(F)ccc2sc2c(NCCN3CCCC3)nc3ccccc3c12`, the growth is 5.14% (active).

Consider `Nc1nc(N)c2c(n1)NC1(C=C(O)c3ccccc31)C1=C(N2)c2ccccc2C1=O` (stereo not given), for which the growth was 104%.

In the case of `COc1cc(C=C2C(=O)N(C)C(=O)N(C)C2=O)cc(CN2CCCCC2)c1O`, the growth was 98.2%.

On to `COc1ccc(-c2nc(N3CCN(C(=O)C4CCCCC4)CC3)c3c4c(sc3n2)CCCC4)cc1`, for which the growth was 1.83% (active).

On to `O=C(CSc1ccc2nnc(-c3cccc(F)c3)n2n1)Nc1ccc2c(c1)OCO2`, for which the growth was 62.1%.

In the case of `COC(=O)c1c2c(c(C)[n+]([O-])c1C)C(=O)C=C(NCc1ccc(F)c(F)c1)C2=O`, the growth is -26.5% (active).

For the compound `Nc1ccc(-n2c(=O)oc3ccc(Cl)cc3c2=O)c(Cl)c1`, the growth was -33.5% (active).

Turning to `O=c1c(-c2nc3ccccc3[nH]2)cc2ccccc2n1Cc1cn(Cc2ccccc2Cl)nn1`, the growth is 32.5%.

For the compound `CCOC(=O)c1c2c(n3cccc(Cl)c13)C(=O)c1ncccc1C2=O`, the growth was 95.8%.

Consider `COc1cccc2cc(N(C)c3nc(C)nc4ccsc34)ccc12`, for which the growth was 3.39% (active).

Consider `COc1cccc(/C(C#N)=C/c2nc3c(N4CCOCC4)nc(Cl)nc3n2C)c1`, for which the growth was -19.4% (active).

For `COc1c(B(O)O)cccc1-c1nc2ccc3n[nH]c(F)c3c2c2c1CCCC2`, the growth is 37.8%.

On to `CCOC(=O)C1(C(=O)OCC)N=C(c2ccccc2)C=C1c1ccccc1`, for which the growth is 81.1%.

Turning to `CCCCCCCCCCCCCCn1cc(C2=C(c3coc4ccc(OC)cc34)C(=O)NC2=O)c2ccccc21`, the growth was 118%.

Consider `CCCCCCC(O)(c1ccc(F)cc1)C(CN1CCOCC1)c1ccccc1` (stereo not given), for which the growth is 17.7%.

On to `COc1ccc(C2=C(c3cccc(OC)c3)C(=O)c3ccc(C)nc3C2=O)cc1`, for which the growth is -31.5% (active).

For `CCOC(=O)c1ccc2[nH]c(-c3ccccc3)cc(=O)c2c1`, the growth was 94%.
